In ChEMBL document CHEMBL3988442, “University of Dundee, Small-Polar-MMV Screening Library” (2021):

What was measured:
[1] = molecular target: T1, Aspartate--tRNA(Asp/Asn) ligase (Mycobacterium tuberculosis (strain ATCC 25618 / H37Rv)) (UniProt P9WFW3); test: Assay for Asp RNA synthetase-1 from Mycobacterium tuberculosis; type: functional; design: scale not given: direction of the effect not stated beside the values; conditions: 30 µM; further: in the data most compounds retested in dose-response had high values
T1 sequence (whole entry): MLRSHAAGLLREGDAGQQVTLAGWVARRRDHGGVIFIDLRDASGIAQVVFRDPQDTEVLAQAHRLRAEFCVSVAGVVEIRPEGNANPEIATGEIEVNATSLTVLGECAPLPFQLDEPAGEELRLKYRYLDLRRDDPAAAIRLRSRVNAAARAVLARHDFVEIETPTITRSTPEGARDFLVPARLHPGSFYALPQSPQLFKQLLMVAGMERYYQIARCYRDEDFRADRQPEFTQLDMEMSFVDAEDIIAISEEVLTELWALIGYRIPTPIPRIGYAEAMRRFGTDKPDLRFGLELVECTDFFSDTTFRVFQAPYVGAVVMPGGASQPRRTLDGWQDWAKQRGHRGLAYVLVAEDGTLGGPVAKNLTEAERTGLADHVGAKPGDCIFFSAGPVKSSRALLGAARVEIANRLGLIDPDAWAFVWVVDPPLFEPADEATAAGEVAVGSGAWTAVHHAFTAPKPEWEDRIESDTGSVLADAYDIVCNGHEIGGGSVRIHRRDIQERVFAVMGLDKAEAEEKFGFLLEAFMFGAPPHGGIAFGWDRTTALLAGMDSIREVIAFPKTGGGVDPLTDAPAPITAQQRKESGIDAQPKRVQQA

[2] = molecular target: Shiga toxin 2 (Escherichia coli O157:H7) (UniProt P09385+P09386); test: E. coli 0.157:H7 Shiga Toxin SOP - stx2 screening assay; type: functional; design: scale not given: direction of the effect not stated beside the values; conditions: 30 µM

## CCn1ccnc1CN(C)C1CCCN(CCc2ccccc2)C1 (configuration not stated)
[1]
  Percent Effect: -0.476%
[2]
  Percent Effect: -36%

## CC(C)COCC1CN(Cc2ccc3c(c2)OCO3)Cc2ncn(C)c21 (configuration not stated)
[1]
  Percent Effect: 2.63%
[2]
  Percent Effect: -19.1%

## O=C(Cc1ccc2c(c1)OCCO2)NC1CCN(CC(F)F)CC1
[1]
  Percent Effect: -1.24%
[2]
  Percent Effect: 11%

## CC(C)S(=O)(=O)NCC1CCCN(C(=O)c2ccc3c(c2)OCCO3)C1 (configuration not stated)
[1]
  Percent Effect: 6.79%
[2]
  Percent Effect: -18.1%

## Cc1ccc(CN2CC[C@H]3[C@@H]2CCC(=O)N3CCN2CCCC2)s1
[1]
  Percent Effect: 2.78%
[2]
  Percent Effect: -33.4%

## Cc1cc(C)nc(CCNC(=O)C(c2ccc(F)cc2)N(C)C)n1 (configuration not stated)
[1]
  Percent Effect: -1.5%
[2]
  Percent Effect: -52.8%

## Cc1cnn(CC2CCCN2C(=O)c2ccc3[nH]nnc3c2)c1 (configuration not stated)
[1]
  Percent Effect: -3.83%
[2]
  Percent Effect: -49.7%

## Cc1cc(CC(=O)N2CCCC2c2nc(C(C)C)no2)on1 (configuration not stated)
[1]
  Percent Effect: -3.79%
[2]
  Percent Effect: 8.6%

## CCN1CCN(Cc2ccnc(-c3cccnc3)n2)CC1
[1]
  Percent Effect: -0.64%
[2]
  Percent Effect: -13.1%

## O=C1COC2(CCN(Cc3cccs3)CC2)CN1c1ccccc1
[1]
  Percent Effect: -2.62%
[2]
  Percent Effect: -22%

## O=C1CC[C@@H]2[C@@H](CCN2C(=O)c2ccsc2)N1CC1CC1
[1]
  Percent Effect: -5.94%
[2]
  Percent Effect: 1.28%

## Cc1ccc(CC(=O)N(C)CC2(O)CCN(c3ccccn3)C2)s1 (configuration not stated)
[1]
  Percent Effect: 5.23%
[2]
  Percent Effect: -0.365%

## CCc1noc(C(C)N2CCN(c3ccc(C#N)cc3F)CC2)n1 (configuration not stated)
[1]
  Percent Effect: 1.23%
[2]
  Percent Effect: 8.4%

## Cc1cc(CN(C)C(=O)C2CCCN(C(=O)c3cccs3)C2)no1 (configuration not stated)
[1]
  Percent Effect: 5.71%
[2]
  Percent Effect: -56.4%

## COc1ccc2c(c1)C1(CCN(Cc3ccoc3)CC1)N(C)CC2
[1]
  Percent Effect: 0.685%
[2]
  Percent Effect: -9.8%

## Fc1cccnc1OC[C@@]12CCO[C@@H]1CCN(CC1CCOCC1)C2
[1]
  Percent Effect: 0.353%
[2]
  Percent Effect: 1.39%

## COCC(=O)N1CCN(Cc2coc(-c3cccc(F)c3)n2)CC1
[1]
  Percent Effect: -1.18%
[2]
  Percent Effect: 16.9%

## COc1ccc(OC)c(C(O)CN2CC(n3cccn3)C2)c1 (configuration not stated)
[1]
  Percent Effect: -0.9%
[2]
  Percent Effect: 21.2%

## CCN1CCC(NC(=O)CN2CCCC2Cn2nc(C)cc2C)CC1 (configuration not stated)
[1]
  Percent Effect: -0.781%
[2]
  Percent Effect: 17.1%

## Cn1nc(C2CCN(C(=O)Cc3cccc(F)c3)CC2)c2cccnc21
[1]
  Percent Effect: -2.81%
[2]
  Percent Effect: -7.51%

## Cn1c(CNc2c(F)cccc2-n2cccn2)cc(=O)n(C)c1=O
[1]
  Percent Effect: -0.864%
[2]
  Percent Effect: 0.236%
